Assay results reported in the supplement of paper PMC11732987, “Enantioselective OTUD7B fragment discovery through chemoproteomics screening and high-throughput optimisation” (Communications Chemistry, 2025).

Columns and labels:
Test in all cases: log2 ratio of Biotin-Ahx-Ub-VS probe labelling (fragment/DMSO); higher = less target engagement (more negative = stronger competition), active = hit call of the paper (q ≤ 0.05, log2 ratio ≤ -1)
Conditions in all cases: compound concentration: 200 uM; treatment time: 3 h
USP42 = target: T1, USP42 (UniProt Q9H9J4)
T1 sequence (whole entry): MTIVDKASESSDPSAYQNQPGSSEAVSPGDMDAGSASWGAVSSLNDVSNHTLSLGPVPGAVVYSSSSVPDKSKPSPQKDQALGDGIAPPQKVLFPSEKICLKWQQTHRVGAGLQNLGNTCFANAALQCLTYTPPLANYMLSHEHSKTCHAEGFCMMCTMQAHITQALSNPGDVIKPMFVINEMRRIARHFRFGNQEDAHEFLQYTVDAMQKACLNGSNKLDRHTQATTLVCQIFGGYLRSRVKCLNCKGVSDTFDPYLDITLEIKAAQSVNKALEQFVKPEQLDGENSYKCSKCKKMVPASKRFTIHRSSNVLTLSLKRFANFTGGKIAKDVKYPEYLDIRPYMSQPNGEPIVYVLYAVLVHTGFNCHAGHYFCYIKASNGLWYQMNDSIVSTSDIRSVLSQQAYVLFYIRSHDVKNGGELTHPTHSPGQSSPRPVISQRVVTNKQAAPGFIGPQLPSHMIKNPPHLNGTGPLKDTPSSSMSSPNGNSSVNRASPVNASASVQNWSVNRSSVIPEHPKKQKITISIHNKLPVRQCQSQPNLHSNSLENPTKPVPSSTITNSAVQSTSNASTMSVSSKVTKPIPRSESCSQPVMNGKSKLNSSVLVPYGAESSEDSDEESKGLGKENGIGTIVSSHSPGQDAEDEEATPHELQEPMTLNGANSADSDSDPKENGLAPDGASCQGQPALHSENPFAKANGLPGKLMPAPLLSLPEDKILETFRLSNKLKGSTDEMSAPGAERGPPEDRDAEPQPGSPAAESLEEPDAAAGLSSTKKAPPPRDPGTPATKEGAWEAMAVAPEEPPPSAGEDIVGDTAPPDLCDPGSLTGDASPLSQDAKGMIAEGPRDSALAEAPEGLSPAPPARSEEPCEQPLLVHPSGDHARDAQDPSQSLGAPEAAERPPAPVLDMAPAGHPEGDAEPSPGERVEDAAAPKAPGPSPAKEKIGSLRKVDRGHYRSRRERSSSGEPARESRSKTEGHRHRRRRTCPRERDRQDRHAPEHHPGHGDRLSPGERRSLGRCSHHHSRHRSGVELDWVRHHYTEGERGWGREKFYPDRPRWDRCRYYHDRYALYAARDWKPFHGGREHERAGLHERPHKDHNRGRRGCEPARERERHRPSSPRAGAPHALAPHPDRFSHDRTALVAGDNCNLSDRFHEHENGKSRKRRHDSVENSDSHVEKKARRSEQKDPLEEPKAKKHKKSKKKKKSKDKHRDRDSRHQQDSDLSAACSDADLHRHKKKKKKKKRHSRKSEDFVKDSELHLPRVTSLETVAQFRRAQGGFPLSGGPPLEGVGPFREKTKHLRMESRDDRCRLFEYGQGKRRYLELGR
Method in brief: (§1)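 Each value is an average log2 ratio of fragment to vehicle, tested by unpaired t-test. The underlying Spectronaut label-free quantities were global-median-normalised, and only proteins with ≥2 unique peptides were included. Triplicate HEK293T lysate samples (495 µg) were exposed to fragment at 200 µM or vehicle for 3 h, then to Biotin-Ahx-Ub-VS at 0.5 µM final for 1 h, before NeutrAvidin enrichment of labelled DUBs, LysC and trypsin digestion, and diaPASEF LC-MS/MS.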

USP46 = USP46 (UniProt P62068)
Method in brief: as §1

USP47 = target: T2, USP47 (UniProt Q96K76)
T2 sequence (whole entry): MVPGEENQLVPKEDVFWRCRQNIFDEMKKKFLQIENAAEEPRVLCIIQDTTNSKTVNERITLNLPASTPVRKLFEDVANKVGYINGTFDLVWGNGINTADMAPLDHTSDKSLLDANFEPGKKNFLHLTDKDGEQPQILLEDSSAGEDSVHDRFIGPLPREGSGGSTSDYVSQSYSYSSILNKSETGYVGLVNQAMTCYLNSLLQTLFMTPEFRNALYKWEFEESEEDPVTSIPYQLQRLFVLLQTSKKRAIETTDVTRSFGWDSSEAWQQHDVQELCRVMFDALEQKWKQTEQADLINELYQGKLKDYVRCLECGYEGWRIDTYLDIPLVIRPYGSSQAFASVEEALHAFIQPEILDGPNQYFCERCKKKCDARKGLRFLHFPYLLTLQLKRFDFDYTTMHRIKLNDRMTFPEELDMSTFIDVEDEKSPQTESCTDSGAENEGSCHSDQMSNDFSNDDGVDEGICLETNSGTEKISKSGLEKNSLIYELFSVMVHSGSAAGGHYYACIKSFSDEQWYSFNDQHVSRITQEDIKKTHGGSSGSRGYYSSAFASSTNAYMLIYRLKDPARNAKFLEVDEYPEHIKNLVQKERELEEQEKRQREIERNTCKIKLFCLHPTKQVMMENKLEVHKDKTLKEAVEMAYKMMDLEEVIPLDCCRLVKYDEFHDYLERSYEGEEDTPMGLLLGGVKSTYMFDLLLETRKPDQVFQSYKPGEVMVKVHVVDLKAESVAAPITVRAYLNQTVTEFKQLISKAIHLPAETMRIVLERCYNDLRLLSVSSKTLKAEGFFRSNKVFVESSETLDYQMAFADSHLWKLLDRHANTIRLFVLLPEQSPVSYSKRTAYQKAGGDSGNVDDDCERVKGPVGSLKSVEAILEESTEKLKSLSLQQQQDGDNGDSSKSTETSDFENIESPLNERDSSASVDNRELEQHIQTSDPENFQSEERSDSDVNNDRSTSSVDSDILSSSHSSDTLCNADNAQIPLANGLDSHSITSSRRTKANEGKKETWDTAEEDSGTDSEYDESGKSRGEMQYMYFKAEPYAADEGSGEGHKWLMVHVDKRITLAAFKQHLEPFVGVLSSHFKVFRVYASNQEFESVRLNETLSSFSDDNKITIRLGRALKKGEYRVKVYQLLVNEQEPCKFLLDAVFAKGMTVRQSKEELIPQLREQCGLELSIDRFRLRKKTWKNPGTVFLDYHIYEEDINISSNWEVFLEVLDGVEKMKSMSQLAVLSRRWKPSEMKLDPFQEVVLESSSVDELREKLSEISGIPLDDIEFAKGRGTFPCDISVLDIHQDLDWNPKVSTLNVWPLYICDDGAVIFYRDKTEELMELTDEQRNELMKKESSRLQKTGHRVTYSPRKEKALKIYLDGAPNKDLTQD
Method in brief: as §1

USP48 = target: T3, USP48 (UniProt Q86UV5)
T3 sequence (whole entry): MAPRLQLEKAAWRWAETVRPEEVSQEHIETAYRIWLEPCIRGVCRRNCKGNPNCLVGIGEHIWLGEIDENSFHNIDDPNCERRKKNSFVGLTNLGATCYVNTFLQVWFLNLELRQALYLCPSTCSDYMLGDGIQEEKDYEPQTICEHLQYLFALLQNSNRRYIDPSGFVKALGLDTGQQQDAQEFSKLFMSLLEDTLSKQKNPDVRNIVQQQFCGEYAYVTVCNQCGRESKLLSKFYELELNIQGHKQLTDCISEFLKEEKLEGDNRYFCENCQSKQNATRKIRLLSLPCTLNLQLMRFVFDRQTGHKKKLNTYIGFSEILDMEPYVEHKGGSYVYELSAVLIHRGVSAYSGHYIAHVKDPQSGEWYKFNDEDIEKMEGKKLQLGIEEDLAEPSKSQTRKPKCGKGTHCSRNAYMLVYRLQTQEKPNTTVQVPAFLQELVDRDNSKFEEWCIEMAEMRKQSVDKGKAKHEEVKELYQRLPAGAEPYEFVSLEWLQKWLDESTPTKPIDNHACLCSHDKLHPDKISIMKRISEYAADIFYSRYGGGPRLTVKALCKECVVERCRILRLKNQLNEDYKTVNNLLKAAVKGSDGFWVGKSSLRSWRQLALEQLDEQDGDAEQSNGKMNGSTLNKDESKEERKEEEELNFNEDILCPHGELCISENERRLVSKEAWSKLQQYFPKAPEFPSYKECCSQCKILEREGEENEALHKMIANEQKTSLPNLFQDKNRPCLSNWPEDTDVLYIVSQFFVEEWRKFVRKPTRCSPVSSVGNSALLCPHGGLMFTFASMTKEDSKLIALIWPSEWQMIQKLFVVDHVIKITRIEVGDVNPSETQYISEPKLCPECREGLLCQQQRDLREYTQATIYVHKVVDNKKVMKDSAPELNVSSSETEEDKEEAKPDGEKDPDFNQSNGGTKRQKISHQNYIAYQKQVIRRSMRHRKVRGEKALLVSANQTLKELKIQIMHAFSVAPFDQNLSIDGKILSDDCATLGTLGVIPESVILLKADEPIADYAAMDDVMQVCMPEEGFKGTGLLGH
Method in brief: as §1

USP5 = target: T4, USP5 (UniProt P45974)
T4 sequence (whole entry): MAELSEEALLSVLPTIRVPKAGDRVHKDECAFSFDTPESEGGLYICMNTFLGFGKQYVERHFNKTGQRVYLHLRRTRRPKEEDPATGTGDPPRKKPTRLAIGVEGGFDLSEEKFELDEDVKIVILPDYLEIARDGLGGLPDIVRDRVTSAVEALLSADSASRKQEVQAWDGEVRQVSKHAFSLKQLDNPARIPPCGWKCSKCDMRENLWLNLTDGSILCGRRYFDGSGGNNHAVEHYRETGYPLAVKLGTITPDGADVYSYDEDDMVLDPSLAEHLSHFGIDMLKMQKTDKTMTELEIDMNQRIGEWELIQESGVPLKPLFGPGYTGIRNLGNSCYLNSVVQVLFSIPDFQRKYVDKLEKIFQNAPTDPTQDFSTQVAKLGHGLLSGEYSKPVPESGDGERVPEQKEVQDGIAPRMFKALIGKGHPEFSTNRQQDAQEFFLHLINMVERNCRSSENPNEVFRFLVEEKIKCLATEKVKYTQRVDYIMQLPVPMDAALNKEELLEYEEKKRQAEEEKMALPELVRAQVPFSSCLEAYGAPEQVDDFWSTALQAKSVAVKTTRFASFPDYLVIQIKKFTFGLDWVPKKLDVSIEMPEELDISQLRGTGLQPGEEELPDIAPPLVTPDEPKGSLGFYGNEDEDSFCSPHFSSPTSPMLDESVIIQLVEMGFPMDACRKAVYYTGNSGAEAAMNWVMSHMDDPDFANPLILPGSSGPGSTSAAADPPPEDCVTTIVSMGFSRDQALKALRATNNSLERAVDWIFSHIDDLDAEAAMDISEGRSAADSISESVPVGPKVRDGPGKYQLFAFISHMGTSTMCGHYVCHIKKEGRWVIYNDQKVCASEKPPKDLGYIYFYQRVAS
Method in brief: as §1

USP54 = USP54 (UniProt Q70EL1)
Method in brief: as §1

USP7 = USP7 (UniProt Q93009)
Method in brief: as §1

USP8 = target: T5, USP8 (UniProt P40818)
T5 sequence (whole entry): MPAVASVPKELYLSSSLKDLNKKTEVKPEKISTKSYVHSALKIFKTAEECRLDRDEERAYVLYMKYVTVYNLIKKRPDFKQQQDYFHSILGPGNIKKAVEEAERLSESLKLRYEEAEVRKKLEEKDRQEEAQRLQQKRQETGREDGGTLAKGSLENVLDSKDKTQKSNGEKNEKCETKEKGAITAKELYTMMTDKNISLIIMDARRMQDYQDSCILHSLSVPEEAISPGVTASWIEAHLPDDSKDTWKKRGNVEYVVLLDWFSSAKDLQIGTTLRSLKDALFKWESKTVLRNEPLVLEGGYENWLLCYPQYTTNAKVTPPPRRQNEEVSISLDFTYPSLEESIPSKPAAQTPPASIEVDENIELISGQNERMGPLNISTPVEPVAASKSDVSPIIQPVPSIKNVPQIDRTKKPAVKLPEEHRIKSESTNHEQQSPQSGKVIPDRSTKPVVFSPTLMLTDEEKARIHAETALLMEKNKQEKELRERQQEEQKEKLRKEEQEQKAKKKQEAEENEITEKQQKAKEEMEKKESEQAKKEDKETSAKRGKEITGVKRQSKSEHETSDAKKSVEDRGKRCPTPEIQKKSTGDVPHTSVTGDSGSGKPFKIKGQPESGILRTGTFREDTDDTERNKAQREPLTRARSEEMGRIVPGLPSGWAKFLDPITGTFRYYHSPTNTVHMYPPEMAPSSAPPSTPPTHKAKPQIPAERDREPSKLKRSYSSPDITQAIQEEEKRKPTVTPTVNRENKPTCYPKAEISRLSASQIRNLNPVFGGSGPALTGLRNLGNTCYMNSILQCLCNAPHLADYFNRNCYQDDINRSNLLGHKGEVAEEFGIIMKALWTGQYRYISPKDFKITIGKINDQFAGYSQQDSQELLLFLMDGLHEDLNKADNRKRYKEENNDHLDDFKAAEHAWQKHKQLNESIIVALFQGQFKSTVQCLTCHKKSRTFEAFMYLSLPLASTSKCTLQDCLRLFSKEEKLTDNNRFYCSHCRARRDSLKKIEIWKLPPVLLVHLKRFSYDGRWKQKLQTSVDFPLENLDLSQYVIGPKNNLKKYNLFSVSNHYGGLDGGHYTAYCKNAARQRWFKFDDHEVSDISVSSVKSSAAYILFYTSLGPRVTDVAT
Method in brief: as §1

USP9X = USP9X (UniProt Q93008)
Method in brief: as §1

UniProt O00487 = target: UniProt O00487
Method in brief: as §1

Measured: log2 ratio of Biotin-Ahx-Ub-VS probe labelling

USP54, sequence (Q70EL1 whole entry): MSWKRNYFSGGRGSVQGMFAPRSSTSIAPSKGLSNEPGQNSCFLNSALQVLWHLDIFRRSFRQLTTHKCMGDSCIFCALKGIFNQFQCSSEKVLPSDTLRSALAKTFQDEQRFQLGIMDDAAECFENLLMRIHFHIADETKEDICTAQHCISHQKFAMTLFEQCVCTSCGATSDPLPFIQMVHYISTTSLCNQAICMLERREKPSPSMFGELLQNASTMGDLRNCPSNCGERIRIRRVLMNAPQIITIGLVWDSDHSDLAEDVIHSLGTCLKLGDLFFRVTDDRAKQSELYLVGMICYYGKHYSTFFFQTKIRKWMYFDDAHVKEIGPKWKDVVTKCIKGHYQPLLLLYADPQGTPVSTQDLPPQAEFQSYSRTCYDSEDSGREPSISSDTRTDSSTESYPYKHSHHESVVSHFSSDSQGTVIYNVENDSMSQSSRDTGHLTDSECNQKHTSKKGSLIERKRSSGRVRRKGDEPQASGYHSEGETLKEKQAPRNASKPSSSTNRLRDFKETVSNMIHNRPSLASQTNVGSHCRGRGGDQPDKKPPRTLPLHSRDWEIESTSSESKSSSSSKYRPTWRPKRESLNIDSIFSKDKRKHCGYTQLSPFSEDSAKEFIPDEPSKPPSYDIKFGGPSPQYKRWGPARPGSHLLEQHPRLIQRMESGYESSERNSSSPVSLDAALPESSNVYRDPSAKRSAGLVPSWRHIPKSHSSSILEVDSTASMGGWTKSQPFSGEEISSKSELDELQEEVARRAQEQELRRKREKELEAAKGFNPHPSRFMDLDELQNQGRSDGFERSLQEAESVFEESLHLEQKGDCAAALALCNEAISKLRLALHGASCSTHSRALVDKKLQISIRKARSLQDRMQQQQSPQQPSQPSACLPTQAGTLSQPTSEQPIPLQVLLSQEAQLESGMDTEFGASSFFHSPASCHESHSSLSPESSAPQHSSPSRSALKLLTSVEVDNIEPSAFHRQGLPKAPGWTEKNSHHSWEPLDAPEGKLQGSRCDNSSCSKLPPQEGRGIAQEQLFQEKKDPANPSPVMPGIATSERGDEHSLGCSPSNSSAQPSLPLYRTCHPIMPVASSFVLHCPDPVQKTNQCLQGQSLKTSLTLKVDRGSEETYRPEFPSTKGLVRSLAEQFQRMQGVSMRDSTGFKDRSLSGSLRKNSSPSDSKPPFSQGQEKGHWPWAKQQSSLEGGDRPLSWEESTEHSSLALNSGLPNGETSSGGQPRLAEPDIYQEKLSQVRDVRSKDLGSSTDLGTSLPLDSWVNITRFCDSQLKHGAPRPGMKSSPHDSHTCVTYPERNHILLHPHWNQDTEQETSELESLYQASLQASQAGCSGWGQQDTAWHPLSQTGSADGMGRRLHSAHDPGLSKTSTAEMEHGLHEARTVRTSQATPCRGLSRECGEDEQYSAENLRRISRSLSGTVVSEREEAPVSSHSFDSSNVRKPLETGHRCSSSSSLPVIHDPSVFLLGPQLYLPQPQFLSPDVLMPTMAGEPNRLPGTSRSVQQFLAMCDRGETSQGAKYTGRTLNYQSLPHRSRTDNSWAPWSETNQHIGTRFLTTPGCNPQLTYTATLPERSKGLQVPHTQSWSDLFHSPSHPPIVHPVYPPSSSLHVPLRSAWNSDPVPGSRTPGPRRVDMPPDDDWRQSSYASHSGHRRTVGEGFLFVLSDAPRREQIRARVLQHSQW
UniProt O00487, sequence (O00487 whole entry): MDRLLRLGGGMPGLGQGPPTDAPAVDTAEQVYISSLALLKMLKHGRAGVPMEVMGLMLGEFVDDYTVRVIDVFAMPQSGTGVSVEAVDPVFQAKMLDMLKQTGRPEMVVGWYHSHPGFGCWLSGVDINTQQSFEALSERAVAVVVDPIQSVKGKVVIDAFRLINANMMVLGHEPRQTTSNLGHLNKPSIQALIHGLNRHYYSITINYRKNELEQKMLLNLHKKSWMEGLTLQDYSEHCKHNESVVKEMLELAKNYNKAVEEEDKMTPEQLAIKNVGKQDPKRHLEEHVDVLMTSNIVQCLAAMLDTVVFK
USP7, sequence (Q93009 whole entry, looked up): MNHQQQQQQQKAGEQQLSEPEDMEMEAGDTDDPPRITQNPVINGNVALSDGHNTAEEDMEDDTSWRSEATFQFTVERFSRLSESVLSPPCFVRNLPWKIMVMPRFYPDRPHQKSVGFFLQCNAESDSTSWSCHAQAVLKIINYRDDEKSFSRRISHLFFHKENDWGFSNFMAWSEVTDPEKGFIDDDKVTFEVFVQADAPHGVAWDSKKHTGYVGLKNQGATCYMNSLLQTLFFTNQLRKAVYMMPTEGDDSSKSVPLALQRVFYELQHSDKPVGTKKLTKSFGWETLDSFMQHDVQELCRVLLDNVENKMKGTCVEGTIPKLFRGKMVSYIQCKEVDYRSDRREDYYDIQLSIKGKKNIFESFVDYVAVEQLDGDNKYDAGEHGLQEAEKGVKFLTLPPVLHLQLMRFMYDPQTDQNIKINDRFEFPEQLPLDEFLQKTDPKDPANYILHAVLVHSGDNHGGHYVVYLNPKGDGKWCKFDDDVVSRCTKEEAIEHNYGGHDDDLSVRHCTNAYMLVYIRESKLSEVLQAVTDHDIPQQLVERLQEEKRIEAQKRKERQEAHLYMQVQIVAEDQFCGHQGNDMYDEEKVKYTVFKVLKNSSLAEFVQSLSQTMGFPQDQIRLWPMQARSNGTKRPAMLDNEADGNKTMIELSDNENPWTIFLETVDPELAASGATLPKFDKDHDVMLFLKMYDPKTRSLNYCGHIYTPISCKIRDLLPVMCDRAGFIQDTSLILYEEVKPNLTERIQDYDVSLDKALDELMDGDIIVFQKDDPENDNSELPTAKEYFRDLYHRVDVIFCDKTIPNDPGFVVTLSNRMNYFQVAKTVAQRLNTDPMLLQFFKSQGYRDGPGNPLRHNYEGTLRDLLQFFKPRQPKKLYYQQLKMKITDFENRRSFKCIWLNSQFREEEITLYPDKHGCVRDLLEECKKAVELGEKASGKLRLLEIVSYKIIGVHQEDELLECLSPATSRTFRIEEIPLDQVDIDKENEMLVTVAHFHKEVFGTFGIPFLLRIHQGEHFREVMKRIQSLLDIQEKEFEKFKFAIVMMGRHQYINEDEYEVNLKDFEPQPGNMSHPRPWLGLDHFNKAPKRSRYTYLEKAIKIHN
USP46, sequence (P62068 whole entry): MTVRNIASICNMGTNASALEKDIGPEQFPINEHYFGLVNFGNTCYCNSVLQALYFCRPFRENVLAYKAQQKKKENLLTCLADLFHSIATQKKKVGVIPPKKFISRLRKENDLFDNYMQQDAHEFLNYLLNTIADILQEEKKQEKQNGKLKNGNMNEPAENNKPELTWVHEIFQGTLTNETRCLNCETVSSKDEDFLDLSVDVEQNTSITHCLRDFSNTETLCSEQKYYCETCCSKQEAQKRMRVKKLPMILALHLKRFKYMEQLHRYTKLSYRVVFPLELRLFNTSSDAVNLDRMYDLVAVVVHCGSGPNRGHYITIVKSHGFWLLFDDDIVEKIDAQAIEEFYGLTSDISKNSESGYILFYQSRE

O=C(CCl)N1CCOC(c2cccc(F)c2)C1 (stereo not given)
inactive: USP42 -0.424 | USP46 -0.374 | USP47 -0.467 | USP5 0.362 | USP54 0.45 | USP7 -0.705 | USP8 -0.461 | USP9X -0.504 | UniProt O00487 0.15
active: USP48 -1.36
